# FGF22 binding: shifts melting point of recombinant human FGF22. recombinant FGF22 thermal shift, SYPRO orange fluorescence; percent of sucrose octasulfate shift, DMSO zero. Q9HCT0. 1.5% of 340,000 active. activity (Tm shift, normalised), % at 9.99 µM;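 active = mean Tm shift, scaled 0 neutral to 100 positive control, at about 1.3% or above, every replicate too, limit read from the data; inconclusive = no clear call, values can overlap the other calls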
# SMARCA2 act: increases SMARCA2 function in MMTV reporter cells. 1% of 370,000 active. AID 652017. MG213 cells, MMTV-luciferase reporter, dexamethasone, overnight. activation, % at 9.1 µM; in the data active = activation above about 7.8%;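 note: 0% = vehicle wells and 100% = reference activator wells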
# MITF act: increases MITF-driven TRPM1 promoter luciferase signal | SK-MEL-5 TRPM1-promoter luciferase, 24 h; % of positive control, neutral wells = 0 | 0.75% of 300,000 active | activation, % at 12.5 µM;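 active = mean activation of at least 80% with every replicate also reaching 80%; inconclusive = mean reaches 80% but some replicate falls short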;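 note: 0% = neutral control wells and 100% = parthenolide positive control wells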
# Wnt bcat act: Wnt/beta-catenin pathway activation; Wnt/beta-catenin reporter cell assay, activator, plate reader; activation, % at 9.35 µM; 1.2% of 300,000 active; AID 743398; in the data active = activation above about 30%, passing the limit was not always enough; inconclusive = no clear call, values can overlap the other calls;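 note: 0% = neutral control wells and 100% = positive control wells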
# AF4-AF9 inh: MLL-AF4/AF9 protein interaction inhibition | inhibition, % at 10 µM | AID 651704 | AlphaScreen, biotin-AF4 peptide binding to FLAG-AF9 | 0.47% of 350,000 active | P42568;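 active = every replicate reaching a set inhibition limit, whatever the replicate mean, cut at about 25% in these data; inconclusive = mean inhibition reaches that limit but some replicates miss it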;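 note: 0% = plate neutral control median and 100% = total signal loss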
# Target sequence (P42568 whole entry, looked up): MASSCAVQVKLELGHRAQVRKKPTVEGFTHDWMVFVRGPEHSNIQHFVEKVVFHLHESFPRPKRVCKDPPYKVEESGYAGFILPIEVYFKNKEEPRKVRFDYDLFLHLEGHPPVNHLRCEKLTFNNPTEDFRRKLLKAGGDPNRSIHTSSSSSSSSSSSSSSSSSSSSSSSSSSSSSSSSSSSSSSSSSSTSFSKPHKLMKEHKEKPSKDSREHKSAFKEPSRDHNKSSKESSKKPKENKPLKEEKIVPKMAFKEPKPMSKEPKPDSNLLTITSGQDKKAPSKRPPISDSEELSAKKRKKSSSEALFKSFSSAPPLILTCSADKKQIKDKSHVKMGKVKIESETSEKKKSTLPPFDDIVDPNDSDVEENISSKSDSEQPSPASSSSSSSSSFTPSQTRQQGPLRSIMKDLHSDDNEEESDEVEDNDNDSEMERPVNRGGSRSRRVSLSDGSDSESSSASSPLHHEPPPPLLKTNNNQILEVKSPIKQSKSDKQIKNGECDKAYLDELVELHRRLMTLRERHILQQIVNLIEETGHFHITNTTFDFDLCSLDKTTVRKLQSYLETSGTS
# esBAF inh: SWI/SNF esBAF complex inhibition; AID 602393; reporter increase, % at 12.5 µM; mouse ES cells, Bmi1-luciferase knock-in reporter, 24 h; 100% = twice the neutral-well signal; 2% of 350,000 active; in the data active = activation above about 40%; inconclusive = no clear call, values can overlap the other calls;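 note: 0% = median of the plate's neutral control wells and 100% = double that signal; a rise in the Bmi1 reporter signal indicates esBAF inhibition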
# An asterisk follows results filed as active; u = inconclusive; x = no result shown. Only some compounds are listed: those with a hit (about 4.3% of all), similar ones and a draw of the others.
SMILES,FGF22 binding,SMARCA2 act,MITF act,Wnt bcat act,AF4-AF9 inh,esBAF inh
O=[N+]([O-])c1ccccc1N/N=C/c1cccc(O)c1O,0,0,8,15,1,-3
CO[C@H]1CN(C)C(=O)c2cc(NC(=O)Nc3ccc(F)cc3)ccc2OC[C@H](C)NC[C@H]1C,0,x,x,x,-5,-2
CCCOc1ccc(C(=O)NNC(=S)NC(=O)c2ccccc2)cc1,0,-1,-11,-3,1,0
O=C(O)C[C@@H]1C[C@@H]2c3cc(NC(=O)NC4CCCC4)ccc3O[C@@H]2[C@@H](CO)O1,0,x,x,x,-3,-2
CO[C@@H]1CN(C)C(=O)c2cc(NC(=O)C3CC3)ccc2OC[C@@H](C)N(S(=O)(=O)c2ccc(Cl)cc2)C[C@H]1C,0,x,x,x,2,0
CCCNC(=O)N1[C@H](C#N)[C@@H](c2ccccc2C2=CCCC2)[C@@H]1CO,0,x,x,x,-4,x
O=[N+]([O-])c1cccc(S(=O)(=O)N2CCN(c3ccccn3)CC2)c1,0,-4,x,-1,-9,4
O=C(NNS(=O)(=O)c1ccc(F)cc1)c1ccc2c(c1)OCO2,0,-1,3,0,-2,x
O=C(c1cccc(F)c1)N1CC[C@@H]2[C@H](CO)Nc3ccc(C#Cc4ccc(F)cc4)cc3[C@@H]21,0,x,x,x,3,-5
O=c1c2ccc([N+](=O)[O-])cc2ncn1CCOc1cccc(Br)c1,43*,1,-9,-2,2,x
O=C(CSc1nnc(-c2ccco2)n1Cc1ccccc1)OC1CCCCC1,x,2,x,x,x,68*
C=CCNC(=O)COc1ccccc1C#N,0,0,-1,1,0,x
O=C(NCCC1CCCC1)c1cccs1,0,1,x,3,1,50*
Cc1cc(C(=O)Cn2nnc3ccccc3c2=O)c(C)n1Cc1cccs1,x,2,x,35*,x,-38
COC(=O)c1sc(NC(=O)c2oc3ccccc3c2C)nc1C,x,7,18,x,x,60*
Cc1cc(NC(=O)CSc2nc3c(cc2C#N)CCCC3)no1,x,6,66,41*,x,x
CN1C(=O)c2cc(NC(=O)c3cccc(F)c3)ccc2OC[C@H]2O[C@H](CC(=O)NCC3CC3)CC[C@@H]21,0,x,x,x,1,x
Cc1cc(C(=O)CN2C(=O)NC3(CCC(C)CC3)C2=O)c(C)n1C (stereo not drawn),43*,-2,-10,-1,2,-11
C[C@@H]1CCCCO[C@@H](CN(C)C(=O)Nc2ccc(C(F)(F)F)cc2)[C@H](C)CN([C@@H](C)CO)C(=O)c2cc(NS(=O)(=O)c3ccccc3)ccc2O1,0,x,x,x,-9,3
CC(C)(C)c1ccc(C(=O)c2c[nH]c(C(=O)NCc3cccnc3)c2)cc1,x,0,x,x,x,55*
CCc1ccc(N2CC(C(=O)OCC(=O)NC3CC3)CC2=O)cc1 (stereo not drawn),x,-2,1,-2,-1,-3
CN(CCC#N)C(=O)c1cc2c(s1)-c1ccccc1SC2,0,5,86*,26,-2,53*
Cc1noc(C)c1S(=O)(=O)Nc1ccc2c(c1)C(=O)N([C@@H](C)CO)C[C@H](C)[C@H](CN(C)Cc1ccc(C(=O)O)cc1)OCCCC[C@H](C)O2,1.3*,x,x,x,-14,1
C1CCC(Nc2nc3nonc3nc2N2CCSCC2)C1,0,1,-23,x,1,x
O=C(C1CC1)N1[C@@H]2CN(S(=O)(=O)c3ccccc3)c3ccccc3[C@@H]2[C@@H]1CO,1,x,x,x,0,-4
SMILES,FGF22 binding,SMARCA2 act,MITF act,Wnt bcat act,AF4-AF9 inh,esBAF inh
COc1ccc(C(=O)NC(=S)Nc2nc(C)cc(C)n2)cc1Br,0,1,x,42*,-3,x
CC(O)CNc1nc2sc3c(c2c(=O)n1CCc1ccccc1)CCCCC3 (stereo not drawn),44*,-2,38,2,7,x
O=C(c1ccc(-c2ccccc2)cc1)C1CCCN(C(=O)Cn2cncn2)C1 (stereo not drawn),43*,-6,-1,5,0,x
Cc1ccc(C(=O)Cn2nnc3ccccc32)cc1,x,3,73,x,x,63*
CCSc1nnc(-c2ccccc2NC(=O)CC)c(=O)[nH]1,x,-2,7,-5,x,3
O=C(C[C@H]1CC[C@@H]2[C@H](COC[C@@H](O)CN2Cc2nccs2)O1)NCc1ccc(-c2ccccc2)cc1,0,x,x,x,-2,3
Nc1ccc(C(=O)OCC(=O)N2CCOCC2)cc1[N+](=O)[O-],43*,2,33,u,-1,-5
CN(CCc1ccccc1)C(=O)c1cc(COc2ccc(F)cc2Cl)on1,0,7,60,11,-3,43*
COC(=O)[C@H](CCSC)NC(=O)c1cccnc1SC,0,-7,x,36*,x,x
Cc1cc(C)n2nc(C(=O)OCC(=O)c3c[nH]c4ccccc34)nc2n1,44*,2,-18,0,2,x
C[C@H]1CN([C@@H](C)CO)C(=O)c2cccc(NC(=O)c3nc4ccccc4s3)c2O[C@H]1CN(C)S(C)(=O)=O,0,x,x,x,1,-1
C#CCOCCOCCOCCNc1nc(N2CCN(C(=O)[C@H](CCCCN)n3cc(CN)nn3)CC2)nc(N2CCN(C(=O)[C@H](CCC(=O)O)n3cc([C@@H](N)CCCCN)nn3)CC2)n1,0,0,10,2,74*,-6
CO[C@H]1CN(C)C(=O)c2cc(NC(C)=O)ccc2OC[C@H](C)N(Cc2ccccc2F)C[C@H]1C,0,x,x,x,4,-1
O=C(Nc1cc(-c2ccccc2)[nH]n1)c1ccccc1,0,-1,x,43*,0,x
O=C(Nc1ccc([N+](=O)[O-])cn1)c1cccnc1,0,-3,x,-3,-2,-6
C[C@H](CO)N1C[C@H](C)[C@@H](CN(C)C(=O)Nc2ccc3c(c2)OCO3)OCCCC[C@H](C)Oc2ccc(N(C)C)cc2C1=O,-2,x,x,x,-5,3
c1ccc(-c2csc(-c3ccncc3)n2)cc1,0,-2,33,13,5,27
COC(=O)c1ccc(CSc2nc(N)cc(N)n2)cc1,x,2,32,x,x,52*
O=C(C[C@H]1C=C[C@H](NC(=O)c2ccncc2)[C@H](CO)O1)NCC1CCCCC1,0,x,x,x,-2,-2
O=C(Nc1ccc2c(c1)OCO2)N1CCCc2ccccc21,0,2,31,36*,-22,u
Cc1cc(C)cc(NC(=O)Nc2ccc3c(c2)C(=O)N(C)[C@@H]2CC[C@H](CC(=O)O)O[C@@H]2CO3)c1,0,x,x,x,x,0
NC(=O)c1ccccc1NC(=O)c1ccc2c(c1)OCO2,0,7,x,42*,-1,38
CC(Oc1ccc(Cl)cc1Cl)c1nc(-c2ccccn2)no1 (stereo not drawn),x,2,131*,x,x,103*
COc1ccccc1N1N=C(c2ccc([N+](=O)[O-])cc2)CC1c1ccccc1 (stereo not drawn),2.7*,-3,x,-5,8,-6
COc1ccc2c3c(n(C)c2c1)[C@@H](CO)N(C(=O)C1CC1)CC31CN(Cc2ccccc2OC)C1,x,x,x,x,24,x
N#C/C(=C(/O)COC(=O)c1cccnc1Cl)c1nc2ccccc2[nH]1,44*,-3,4,0,-1,x
COC(=O)CCCCCCC(=O)Nc1ccc(NC(=O)CCCC[P+](c2ccccc2)(c2ccccc2)c2ccccc2)cc1,0,x,x,x,5,x
CCOC(=O)/C(C)=N/NC(=O)c1ccc([N+](=O)[O-])cc1,44*,2,15,-6,-1,x
